Shiga inhibitor: Shiga toxin inhibition. Vero cells, Shiga toxin protein synthesis inhibition reporter. inhibition, % at 38.7 µM. 9.2% of 290,000 active. AID 2315; in the data active = inhibition mostly above about 28%, no sharp cut-off; inactive = mostly below about 43%; also: 0% is about no effect
Cycloheximide cs: counter-screen hit for Shiga toxin inhibitors, cycloheximide; cell reporter, cycloheximide protein synthesis inhibition counterscreen; max response, %; 12% of 300,000 active; AID 2314; in the data active = max response mostly above about 13%, no sharp cut-off; inactive = mostly below about 14%; also: read at 38.3 µM for the half of the compounds with a filed dose; 0% is about no effect
TbPYK inhibitor: T. brucei pyruvate kinase inhibition. 0.12% of 410,000 active. TbPYK enzyme, Kinase-Glo Plus ATP luminescence, 45 min. Q57TT1. Potency, µM (top dose mostly 76.8 µM), inactives show at the highest dose activity, negative = inhibition, hits mostly inhibitors; also: potency is read from the fitted curve at half-maximal effect; % is scaled to controls: 0 for no effect and ±100 for the full control effect; nearly all actives have a fitted effect of over 50% in size
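In this concentration-response screen, enzyme-free wells defined baseline while DMSO plates tracked drift. Each reaction combined TbPYK, substrate, compound and 130 uM ADP for 45 min at room temperature. Kinase-Glo Plus luminescence gave the signal.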
RE007 growth inh: less growth of the S. pombe RE007 Vpr strain; Potency, µM (top dose mostly 92.2 µM), for the others: at the top dose activity change, negative = less growth, most hits filed as inhibitors; 0.21% of 360,000 active; AID 651644; S. pombe RE007 Vpr strain, BacTiter-Glo ATP luminescence, 24 h; active = well fitted falling curve with a large enough effect; inconclusive = small, poorly fitted or top-dose-only effect; inactive = no such curve, though single readings can be large or run the other way; also: potency is read from the fitted curve at half-maximal effect; % is scaled to controls: 0 for no effect and ±100 for the full control effect; nearly all actives have a fitted effect of over 50% in size
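Fission yeast RE007 carrying one integrated HIV-1 vpr copy, seeded at OD 0.01 in PMG+AL medium with 23 nL pinned compound. Grown 24 h at 30 degrees; viability read by BacTiter-Glo luminescence after 5 min.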
LmPK inhibitor: LmPK (Leishmania mexicana) enzyme inhibition; Q27686; purified LmPK, Kinase-Glo ATP luminescence, 1 h; Potency, µM (series often up to 57.5 µM), without a hit: top-dose activity change, negative = inhibition, most hits filed as inhibitors; 0.37% of 290,000 active; AID 1721; also: potency is read from the fitted curve at half-maximal effect; % is scaled to controls: 0 for no effect and ±100 for the full control effect
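Screened at intermediate enzyme activity to detect both inhibitors and activators: LmPK at 0.1 nM, with a 0.5 nM enzyme column as activation reference. PEP 0.5 mM, ADP 0.1 mM; ATP detected by luminescence after 1 h.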
Giardia FBPA inh-1: Giardia lamblia aldolase inhibition | AID 2451 | Potency, µM (doses to about 59.6 µM), without a hit: at the top dose activity, negative = inhibition, hits mostly inhibitors | 0.71% of 290,000 active | A8B2U2 | purified Giardia FBPA; also: potency is read from the fitted curve at half-maximal effect; % is scaled to controls: 0 for no effect and ±100 for the full control effect; nearly all actives have a fitted effect of over 55% in size
Target sequence (A8B2U2 whole entry, looked up): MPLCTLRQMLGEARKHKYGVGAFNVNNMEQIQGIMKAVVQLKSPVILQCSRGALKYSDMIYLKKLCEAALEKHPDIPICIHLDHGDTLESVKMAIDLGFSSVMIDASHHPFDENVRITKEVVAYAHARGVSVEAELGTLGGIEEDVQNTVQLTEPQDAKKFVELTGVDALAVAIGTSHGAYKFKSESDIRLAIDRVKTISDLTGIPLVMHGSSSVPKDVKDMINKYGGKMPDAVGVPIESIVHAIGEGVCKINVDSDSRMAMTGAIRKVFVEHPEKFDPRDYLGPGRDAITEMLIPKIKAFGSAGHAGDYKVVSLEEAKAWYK
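Giardia FBPA (40 nM reagent) was preincubated 10 min at RT with compound (up to 57.5 uM final), then substrate plus GAPDH/TPI/NAD/arsenate coupling system with diaphorase/resazurin was added; resorufin fluorescence (525/598 nm) was read after 20 min.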
Giardia growth: Giardia lamblia growth inhibition | shares compounds with Giardia FBPA inh-1 | Potency, µM (highest dose often 57.5 µM), for inactives: top-dose activity change, negative = inhibition, actives largely listed as inhibitors | 5% of 1,500 active | Giardia lamblia trophozoite growth inhibition;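 also: potency is read from the fitted curve at half-maximal effect; trophozoites exposed to compound for 48 h at 37 °C; % is scaled to controls: 0 for no effect and ±100 for the full control effect; nearly all actives have a fitted effect of over 70% in size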
Mammal cell tox: mammalian cytotoxicity of Giardia aldolase inhibitor hits. Potency, µM (top dose mostly 57.5 µM), for inactives: at the highest dose viability change, negative = toxicity, hits mostly inhibitors. mammalian cell viability counter-screen, qHTS. AID 2786. shares compounds with Giardia FBPA inh-1. 4% of 1,500 active;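 also: Chinese hamster ovary cells used as mammalian cytotoxicity surrogate; viability measured as cellular ATP by luminescence; potency is read from the fitted curve at half-maximal effect; compound exposure lasted 48 h before reading; % is scaled to controls: 0 for no effect and ±100 for the full control effect; nearly all actives have a fitted effect of over 60% in size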
Giardia FBPA inh-2: confirmation of Giardia fructose-bisphosphate aldolase inhibitors; 5% of 1,500 active; shares compounds with Giardia FBPA inh-1; purified Giardia aldolase enzyme activity, qHTS; Potency, µM (series often up to 57.5 µM), for inactives: top-dose activity change, negative = inhibition, usual class: inhibitors; also: potency is read from the fitted curve at half-maximal effect; % is scaled to controls: 0 for no effect and ±100 for the full control effect; nearly all actives have a fitted effect of over 45% in size
Rabbit FBPA inh: selectivity test for Giardia aldolase inhibitors: rabbit aldolase; shares compounds with Giardia FBPA inh-1; Rabbit muscle FBPA enzyme inhibition, selectivity counter-screen; Potency, µM (highest dose often 57.5 µM), for inactives: top-dose activity, negative = inhibition, usual class: inhibitors; 4% of 1,500 active; also: potency is read from the fitted curve at half-maximal effect; % is scaled to controls: 0 for no effect and ±100 for the full control effect; nearly all actives have a fitted effect of over 60% in size
Target sequence (P00883 whole entry, looked up): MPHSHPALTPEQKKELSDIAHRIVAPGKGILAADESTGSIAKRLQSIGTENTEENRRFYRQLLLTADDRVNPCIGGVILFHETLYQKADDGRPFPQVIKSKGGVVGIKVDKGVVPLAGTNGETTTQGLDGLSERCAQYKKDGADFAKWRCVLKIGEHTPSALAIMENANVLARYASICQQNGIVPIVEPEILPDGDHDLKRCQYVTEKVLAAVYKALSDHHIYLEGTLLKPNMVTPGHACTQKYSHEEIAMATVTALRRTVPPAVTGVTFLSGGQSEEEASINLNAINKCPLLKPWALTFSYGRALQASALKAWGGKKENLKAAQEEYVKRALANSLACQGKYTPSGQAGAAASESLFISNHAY
GAPDH counter: counter-screen for Giardia aldolase inhibitors: GAPDH coupling enzyme; shares compounds with Giardia FBPA inh-1; GAPDH coupling enzyme counterscreen, biochemical, qHTS; Potency, µM (titrated, usually from 57.5 µM), for the others: top-dose activity change, negative = inhibition, most hits filed as inhibitors; 6% of 1,500 active; AID 2795; also: potency is read from the fitted curve at half-maximal effect; % is scaled to controls: 0 for no effect and ±100 for the full control effect; nearly all actives have a fitted effect of over 55% in size
Numbers without * were called inactive; [ ] = remark or other dose. The full list was thinned out, with hits kept by preference. Unless noted, calls follow the shape of the dose curve; as a rule, active = well fitted curve in the direction sought with a large enough effect; inconclusive = small, poorly fitted or top-dose-only effect, or another doubt; inactive = no such curve, though single readings can be large; an effect the other way counts as inactive or inconclusive.

Screening CCN(CC)C(=O)CSc1n[nH]c(=S)n1N returned Shiga inhibitor -1, Cycloheximide cs -1, TbPYK inhibitor 6%, RE007 growth inh 11%, LmPK inhibitor -2%, Giardia FBPA inh-1 7.1µM*, Giardia growth -18%[38.3 µM], Mammal cell tox -11%, Giardia FBPA inh-2 -30%, Rabbit FBPA inh -19% and GAPDH counter -19%.
O=c1[nH]c(Cc2ccccc2Cl)nc2ccccc12 was read as Shiga inhibitor -3, Cycloheximide cs 8, TbPYK inhibitor 2%, RE007 growth inh -7%, LmPK inhibitor 0% and Giardia FBPA inh-1 -2%.
For COc1ccc(-c2nc3cnc(OC)nc3n(C)c2=O)cc1 the results were Giardia FBPA inh-1 4%.
CCOc1ccc(-c2cn3c(n2)sc2cc(C(=O)NC4CCCc5ccccc54)ccc23)cc1 (stereo not given) was read as TbPYK inhibitor 1%.
Screening Clc1ccc(SCCOCCN2CCOCC2)cc1 returned Shiga inhibitor 2, Cycloheximide cs 11, TbPYK inhibitor 22%, RE007 growth inh -10%, LmPK inhibitor 1%, Giardia FBPA inh-1 18µM*, Giardia growth 9%[10.4 µM], Mammal cell tox 25%, Giardia FBPA inh-2 11%, Rabbit FBPA inh -1% and GAPDH counter 11%.
For CCc1ccc(C(=O)CN(C#N)c2nc(C)cc(C)n2)cc1 the results were Shiga inhibitor 25, Cycloheximide cs 4, TbPYK inhibitor 3%, RE007 growth inh 4%, LmPK inhibitor -5% and Giardia FBPA inh-1 8%.
Screening CCc1nnc(N/N=C/c2c(C)[nH]c3ccccc23)n1N returned Shiga inhibitor 15, Cycloheximide cs -1, TbPYK inhibitor -9%, RE007 growth inh -1%, LmPK inhibitor -2%, Giardia FBPA inh-1 18µM*, Giardia growth 17%, Mammal cell tox 0%, Giardia FBPA inh-2 inconclusive, Rabbit FBPA inh inconclusive and GAPDH counter -24%.
`O=C(CSc1cccc[n+]1[O-])CSc1cccc[n+]1[O-]` gave Shiga inhibitor -8, Cycloheximide cs 7, TbPYK inhibitor -9%, RE007 growth inh 7.9µM*, LmPK inhibitor 2%, Giardia FBPA inh-1 16µM*, Giardia growth -1%[10.4 µM], Mammal cell tox 10µM*, Giardia FBPA inh-2 -1%, Rabbit FBPA inh 15% and GAPDH counter 3%.
O=C(CSc1n[nH]c(-c2ccccc2)n1)c1ccc(O)c(O)c1 was read as Shiga inhibitor -2, Cycloheximide cs 3, TbPYK inhibitor -11%, RE007 growth inh -3%, LmPK inhibitor 8%, Giardia FBPA inh-1 8.9µM*, Giardia growth -18%[10.4 µM], Mammal cell tox -16%, Giardia FBPA inh-2 -28%, Rabbit FBPA inh -24% and GAPDH counter -13%.
N#C/C(=C\c1c(N2CCN(c3ccccc3)CC2)nc2ccccn2c1=O)S(=O)(=O)c1ccccc1 was read as Shiga inhibitor -9, Cycloheximide cs -4, TbPYK inhibitor 11%, RE007 growth inh 12%, LmPK inhibitor 11% and Giardia FBPA inh-1 -3%.
For CC1(C(=O)NC(=S)N(CCC#N)Cc2cccnc2)CC1(Cl)Cl (stereo not given) the results were Shiga inhibitor -4, Cycloheximide cs 0, LmPK inhibitor -1%, Giardia FBPA inh-1 18µM*, Giardia growth -2%[10.4 µM], Mammal cell tox 5%, Giardia FBPA inh-2 7%, Rabbit FBPA inh 7% and GAPDH counter 11%.
For COc1cccc2c1cc1c(=O)n(CC(=O)NCc3ccc(C)o3)nc(C)n12 the results were TbPYK inhibitor -4%.
`O=C(c1cccc(Cl)c1)N1CCN(CCCc2ccccc2)CC1` gave Shiga inhibitor 19, Cycloheximide cs 8, TbPYK inhibitor 23%, RE007 growth inh -4%, LmPK inhibitor -3%, Giardia FBPA inh-1 13µM*, Giardia growth -9%, Mammal cell tox 5%, Giardia FBPA inh-2 0%, Rabbit FBPA inh -2% and GAPDH counter -12%.
NNc1ccc(Cl)nn1 was read as Shiga inhibitor 24, Cycloheximide cs 22*, TbPYK inhibitor -3%, RE007 growth inh -1%, LmPK inhibitor 0%, Giardia FBPA inh-1 20µM*, Giardia growth 12%, Mammal cell tox -1%, Giardia FBPA inh-2 -5%, Rabbit FBPA inh 0% and GAPDH counter -17%.
C/C(CC(=O)Nc1ccc(F)cc1)=N\NC(=O)c1ccccn1 was read as Shiga inhibitor 24, Cycloheximide cs 18, TbPYK inhibitor -4%, RE007 growth inh -12%, LmPK inhibitor 2% and Giardia FBPA inh-1 -22%.
`O=c1[nH]c(CSc2cccc[n+]2[O-])nc2ccccc12` gave Shiga inhibitor 13, Cycloheximide cs 3, TbPYK inhibitor -25%, RE007 growth inh -15%, LmPK inhibitor 0%, Giardia FBPA inh-1 14µM*, Giardia growth 0%[10.4 µM], Mammal cell tox -9%, Giardia FBPA inh-2 -2%, Rabbit FBPA inh -4% and GAPDH counter 1%.
For COC(=O)c1ccc(CNC(=O)COC(=O)c2ccc(N(C)C)cc2)cc1 the results were Shiga inhibitor -9, Cycloheximide cs 5, TbPYK inhibitor -3%, RE007 growth inh 2%, LmPK inhibitor 4% and Giardia FBPA inh-1 0%.
`CCOC(=O)Cc1csc(NS(=O)(=O)c2ccc(NC(C)=O)cc2)n1` gave Shiga inhibitor -7, Cycloheximide cs -2, TbPYK inhibitor 9%, RE007 growth inh 2%, LmPK inhibitor -3%, Giardia FBPA inh-1 14µM*, Giardia growth 0%, Mammal cell tox 16%, Giardia FBPA inh-2 8%, Rabbit FBPA inh 15% and GAPDH counter 17%.
Screening CCOCCc1nn2c(=O)cc(COC(=O)c3ccccc3OC)nc2s1 returned TbPYK inhibitor -2%.
For COc1ccc(Nc2ncnc3sccc23)cc1OC the results were Shiga inhibitor 20, Cycloheximide cs 20, TbPYK inhibitor 20%, RE007 growth inh -21%, LmPK inhibitor 4% and Giardia FBPA inh-1 5%.
